# Test results from PubChem BioAssay (Tox21).
# “And” between values parts separate entries of the source, which are not always exact repeats. Equal entries are not always repeated. A structure can be active in one record and inactive in another. The source made the active and inactive calls. A call without a number means that no potency is given here. Unless noted, calls follow the shape of the dose curve; as a rule, active = well fitted curve in the direction sought with a large enough effect in the repeat runs; inconclusive = weak or mixed curves; inactive = no such curve, though single readings can be large; an effect the other way counts as inactive or inconclusive.
# Key:
# [1] = qHTS assay to identify small molecule antagonists of the thyroid receptor (TR) signaling pathway - cell viability counter screen (AID 743064); also: nearly all actives have a fitted effect of over 50% in size; also: potency is read from the fitted curve at half-maximal effect
# Procedure, shortened: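 Fluorescence from CellTiter-Fluor, added after 23.5 h exposure at 37 °C, reported viability of GH3.TRE-Luc cells co-treated with compound and 1 nM T3. Measured in the same wells as the luciferase TR readout.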
# [2] = qHTS assay to identify small molecule antagonists of the thyroid receptor (TR) signaling pathway (AID 743065); also: nearly all actives have a fitted effect of over 55% in size; also: potency is read from the fitted curve at half-maximal effect
# Procedure, shortened: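 Antagonism measured as loss of luciferase signal in GH3 cells stably carrying a TRE-luciferase reporter, co-treated with compound and T3 (1 nM final) for 23.5 h at 37 C. Viability was read in the same well by CellTiter-Fluor.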
# Aromatase (Homo sapiens) = Aromatase (Homo sapiens) (UniProt P11511); assay: qHTS assay to identify aromatase inhibitors (AID 743083); also: nearly all actives have a fitted effect of over 55% in size; also: potency is read from the fitted curve at half-maximal effect
# Aromatase (Homo sapiens), sequence (P11511 whole entry, looked up): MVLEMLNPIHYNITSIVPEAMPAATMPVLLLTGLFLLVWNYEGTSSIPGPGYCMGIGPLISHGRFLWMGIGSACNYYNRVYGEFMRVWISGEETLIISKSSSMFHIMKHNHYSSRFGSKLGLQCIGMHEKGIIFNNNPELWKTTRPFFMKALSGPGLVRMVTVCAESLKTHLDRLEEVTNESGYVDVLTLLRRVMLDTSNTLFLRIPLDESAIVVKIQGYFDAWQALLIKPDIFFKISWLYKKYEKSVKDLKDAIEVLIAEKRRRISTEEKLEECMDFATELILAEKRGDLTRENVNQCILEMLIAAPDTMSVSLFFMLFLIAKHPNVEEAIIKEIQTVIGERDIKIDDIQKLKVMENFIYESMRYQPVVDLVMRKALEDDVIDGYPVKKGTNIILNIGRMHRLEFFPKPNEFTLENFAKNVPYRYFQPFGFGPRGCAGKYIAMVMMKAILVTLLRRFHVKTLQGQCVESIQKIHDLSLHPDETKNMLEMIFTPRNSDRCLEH
# [3] = qHTS assay to identify aromatase inhibitors - cell viability counter screen (AID 743084);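 also: cells stimulated with testosterone during compound exposure; nearly all actives have a fitted effect of over 55% in size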; also: potency is read from the fitted curve at half-maximal effect
# [4] = target: Aryl hydrocarbon receptor (Homo sapiens) (UniProt P35869); assay: qHTS assay to identify small molecule that activate the aryl hydrocarbon receptor (AhR) signaling pathway (AID 743085); also: nearly all actives have a fitted effect of over 15% in size; also: potency is read from the fitted curve at half-maximal effect;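 as to activation: HG2L7.5c1 human HepG2 liver cells with stably integrated DRE-driven firefly reporter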
# Aryl hydrocarbon receptor (Homo sapiens), sequence (P35869 whole entry, looked up): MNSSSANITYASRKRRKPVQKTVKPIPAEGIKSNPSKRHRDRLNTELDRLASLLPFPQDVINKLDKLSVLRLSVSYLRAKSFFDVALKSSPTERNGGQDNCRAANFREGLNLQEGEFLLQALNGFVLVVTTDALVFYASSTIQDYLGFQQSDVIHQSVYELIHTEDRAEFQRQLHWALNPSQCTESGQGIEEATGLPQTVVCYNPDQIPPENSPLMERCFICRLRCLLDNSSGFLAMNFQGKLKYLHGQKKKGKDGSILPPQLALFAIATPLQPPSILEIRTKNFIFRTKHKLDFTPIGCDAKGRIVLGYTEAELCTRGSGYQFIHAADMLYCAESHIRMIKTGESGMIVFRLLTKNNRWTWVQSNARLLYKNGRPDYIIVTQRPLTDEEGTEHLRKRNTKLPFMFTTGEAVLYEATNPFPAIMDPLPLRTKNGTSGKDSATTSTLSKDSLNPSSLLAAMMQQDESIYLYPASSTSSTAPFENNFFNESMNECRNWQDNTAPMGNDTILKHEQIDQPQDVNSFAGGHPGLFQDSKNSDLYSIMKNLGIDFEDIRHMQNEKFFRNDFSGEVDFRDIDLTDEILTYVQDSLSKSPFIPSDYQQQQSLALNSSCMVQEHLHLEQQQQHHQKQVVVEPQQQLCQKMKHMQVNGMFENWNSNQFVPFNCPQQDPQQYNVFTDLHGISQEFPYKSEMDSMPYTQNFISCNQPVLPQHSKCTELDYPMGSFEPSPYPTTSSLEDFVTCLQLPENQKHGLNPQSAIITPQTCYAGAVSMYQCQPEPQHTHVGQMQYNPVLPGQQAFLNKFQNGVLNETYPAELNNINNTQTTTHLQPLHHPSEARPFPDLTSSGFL
# Procedure, shortened: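 Cell line HG2L7.5c1 (human hepatoma, 20× DRE-luc). Plated, 5 h 37C, compound/DMSO added, 24 h 37C. CellTiter-Fluor 30 min 37C → fluorescence; then ONE-Glo 30 min RT → luminescence.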
# [5] = qHTS assay to identify small molecule that activate the aryl hydrocarbon receptor (AhR) signaling pathway - cell viability counter screen (AID 743086);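 also: HepG2 liver cells carrying the AhR DRE luciferase reporter; nearly all actives have a fitted effect of over 45% in size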
# Procedure, shortened: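 Cytotoxicity counter screen: CellTiter-Fluor signal (30 min, 37 C) in 4000 HepG2 cells/well carrying the DRE-luciferase reporter, following 24 h compound exposure at 37 C.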
# [6] = qHTS assay to identify small molecule phospholipidosis (PLD) inducers (AID 1259344; active = well fitted curve in the direction sought with a large enough effect; inconclusive = small, poorly fitted or top-dose-only effect, or another doubt; inactive = no such curve, though single readings can be large; an effect the other way counts as inactive or inconclusive)
# Procedure, shortened: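 Fluorescent phospholipid staining (LipidTOX Red) measured by automated microscopy in fixed HepG2 cells after 24 h treatment; nuclei counterstained with Hoechst 33342; amiodarone as reference inducer.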
# [7] = target: Nuclear receptor subfamily 1 group I member 2 (Rattus norvegicus) (UniProt Q9R1A7); assay: Rat pregnane X receptor (rPXR) activation by small molecules, qHTS assay (AID 1346983); conditions: rPXR luciferase reporter cells, One-Glo luminescence, 24 h; max activation: stronger effect = higher value; also: nearly all actives have a fitted effect of over 20% in size; also: potency is read from the fitted curve at half-maximal effect
# Nuclear receptor subfamily 1 group I member 2 (Rattus norvegicus), sequence (Q9R1A7 whole entry, looked up): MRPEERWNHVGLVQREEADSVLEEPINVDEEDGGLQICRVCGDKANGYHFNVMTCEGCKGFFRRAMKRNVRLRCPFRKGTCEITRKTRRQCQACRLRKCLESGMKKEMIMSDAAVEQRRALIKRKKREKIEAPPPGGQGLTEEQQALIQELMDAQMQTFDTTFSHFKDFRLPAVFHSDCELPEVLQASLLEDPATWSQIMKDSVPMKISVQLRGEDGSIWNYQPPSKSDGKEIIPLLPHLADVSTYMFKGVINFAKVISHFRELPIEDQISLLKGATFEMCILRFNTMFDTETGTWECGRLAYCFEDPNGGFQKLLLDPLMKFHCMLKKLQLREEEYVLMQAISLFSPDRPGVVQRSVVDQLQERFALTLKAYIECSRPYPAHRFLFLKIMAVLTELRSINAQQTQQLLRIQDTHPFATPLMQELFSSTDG
# Procedure, shortened: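 Luminescent readout (One-Glo luciferase, 30 min room temperature) followed 24 hr compound treatment at 37 C of rPXR cells plated 2,000 per well and preincubated 5hr; qHTS format with compounds delivered in DMSO.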
# [8] = target: Nuclear receptor subfamily 1 group I member 2 (Homo sapiens) (UniProt O75469); assay: Human pregnane X receptor (PXR) activation by small molecules, qHTS assay (AID 1346985); also: nearly all actives have a fitted effect of over 40% in size; also: potency is read from the fitted curve at half-maximal effect
# Procedure, shortened: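 DPX-2 cells (HepG2 co-transfected with a PXR response element and a CYP3A4-promoter luciferase construct) were seeded at 2,000 per well, rested 5 hr at 37C, then exposed to DMSO-dissolved compounds for 24 hr. Activation was read as luciferase luminescence.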
# [9] = test system: thyroid hormone receptor (rat, GH3 cells); assay: qHTS assay to identify small molecule agonists of the thyroid receptor (TR) signaling pathway (AID 743066; calls by dose curve)
# [10] = target: Estrogen receptor (Homo sapiens) (UniProt P03372); assay: qHTS assay to identify small molecule antagonists of the estrogen receptor alpha (ER-alpha) signaling pathway (AID 743069; active = well fitted curve in the direction sought with a large enough effect in the signal ratio in the repeat runs, not every such curve was filed as active; inconclusive = weak or mixed curves, or effect the other way; inactive = no such curve, though single readings can be large or run the other way; the % refers to the signal ratio; also: potency is read from the fitted curve at half-maximal effect)
# Estrogen receptor (Homo sapiens), sequence (P03372 whole entry, looked up): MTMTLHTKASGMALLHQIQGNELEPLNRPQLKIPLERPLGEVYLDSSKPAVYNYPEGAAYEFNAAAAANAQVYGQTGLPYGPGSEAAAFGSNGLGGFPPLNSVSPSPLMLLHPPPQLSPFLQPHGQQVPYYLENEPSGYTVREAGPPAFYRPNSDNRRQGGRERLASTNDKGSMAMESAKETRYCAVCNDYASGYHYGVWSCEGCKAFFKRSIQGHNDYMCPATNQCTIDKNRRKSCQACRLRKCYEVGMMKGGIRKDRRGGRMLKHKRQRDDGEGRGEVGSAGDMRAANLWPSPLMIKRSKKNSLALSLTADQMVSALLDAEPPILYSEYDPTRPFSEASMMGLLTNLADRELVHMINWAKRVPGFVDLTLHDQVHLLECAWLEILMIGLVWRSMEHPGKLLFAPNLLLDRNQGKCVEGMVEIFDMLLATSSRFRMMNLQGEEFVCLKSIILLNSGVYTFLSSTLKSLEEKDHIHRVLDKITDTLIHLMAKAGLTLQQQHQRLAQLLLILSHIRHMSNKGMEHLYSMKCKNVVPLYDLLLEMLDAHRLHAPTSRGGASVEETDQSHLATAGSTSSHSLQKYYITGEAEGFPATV
# Procedure, shortened: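 Compound effects are measured against 17beta-estradiol stimulation in HEK293 cells with a UAS-controlled beta-lactamase reporter for ER-alpha. Exposure lasts 18 hr at 37C; LiveBLAzer B/G FRET substrate follows for 2 hr at room temperature.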
# [11] = qHTS assay to identify small molecule antagonists of the estrogen receptor alpha (ER-alpha) signaling pathway - cell viability counter screen (AID 743074; calls by dose curve;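 also: HEK293 cells carrying ER-alpha-UAS-bla reporter stimulated with 17beta-estradiol; nearly all actives have a fitted effect of over 45% in size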)
# [12] = target: Estrogen receptor (Homo sapiens) (UniProt P03372); assay: qHTS assay to identify small molecule agonists of the estrogen receptor alpha (ER-alpha) signaling pathway (AID 743075; calls by dose curve; also: potency is read from the fitted curve at half-maximal effect)
# [13] = target: Estrogen receptor (Homo sapiens) (UniProt P03372); assay: qHTS assay to identify small molecule agonists of the estrogen receptor alpha (ER-alpha) signaling pathway using the BG1 cell line (AID 743079); conditions: BG1Luc4E2 cells, ERE-luciferase agonist, 22 h; activation: at 70.3 µM (top of the series); also: nearly all actives have a fitted effect of over 20% in size; also: potency is read from the fitted curve at half-maximal effect
# [14] = qHTS assay to identify small molecule antagonists of the estrogen receptor alpha (ER-alpha) signaling pathway using the BG1 cell line (AID 743080; calls by dose curve;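 also: BG1 cells stimulated with 17beta-estradiol alongside compound; nearly all actives have a fitted effect of over 25% in size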)
# Procedure, shortened: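 Quantitative HTS on the Tox21 10K library: BG1 cells with endogenous ER-alpha and ERE-luciferase reporter, 17beta-estradiol stimulation, 21.5 h compound exposure, luminescence endpoint with parallel fluorescence cytotoxicity counter-read.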
# [15] = qHTS assay to identify small molecule antagonists of the estrogen receptor alpha (ER-alpha) signaling pathway using the BG1 cell line - cell viability counter screen (AID 743081);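 also: compound given together with 17beta-estradiol as the ER stimulus; nearly all actives have a fitted effect of over 45% in size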
# [16] = target: Nuclear receptor subfamily 1 group I member 2 (Homo sapiens) (UniProt O75469); assay: CYP3A4 induction through human pregnane X receptor (PXR) by small molecules, qHTS assay (AID 1346984); also: nearly all actives have a fitted effect of over 40% in size
# Procedure, shortened: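 DPX-2 HepG2 cells carrying a PXR response element and CYP3A4-promoter luciferase construct, treated with compounds 24 hr at 37C. Then P450-Glo CYP3A4 Luciferin-IPA substrate (3uM final) for 3 hr at 37C, One-Glo added, luminescence read.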
# [17] = target: Peroxisome proliferator-activated receptor gamma (Homo sapiens) (UniProt P37231); assay: qHTS assay to identify small molecule agonists of the peroxisome proliferator-activated receptor gamma (PPARg) signaling pathway (AID 743094; active = well fitted activation curve with a large enough effect in the signal ratio in the repeat runs, not every such curve was filed as active; inconclusive = weak or mixed curves, or effect the other way; inactive = no such curve, though single readings can be large or run the other way; the % refers to the signal ratio)
# Peroxisome proliferator-activated receptor gamma (Homo sapiens), sequence (P37231 whole entry, looked up): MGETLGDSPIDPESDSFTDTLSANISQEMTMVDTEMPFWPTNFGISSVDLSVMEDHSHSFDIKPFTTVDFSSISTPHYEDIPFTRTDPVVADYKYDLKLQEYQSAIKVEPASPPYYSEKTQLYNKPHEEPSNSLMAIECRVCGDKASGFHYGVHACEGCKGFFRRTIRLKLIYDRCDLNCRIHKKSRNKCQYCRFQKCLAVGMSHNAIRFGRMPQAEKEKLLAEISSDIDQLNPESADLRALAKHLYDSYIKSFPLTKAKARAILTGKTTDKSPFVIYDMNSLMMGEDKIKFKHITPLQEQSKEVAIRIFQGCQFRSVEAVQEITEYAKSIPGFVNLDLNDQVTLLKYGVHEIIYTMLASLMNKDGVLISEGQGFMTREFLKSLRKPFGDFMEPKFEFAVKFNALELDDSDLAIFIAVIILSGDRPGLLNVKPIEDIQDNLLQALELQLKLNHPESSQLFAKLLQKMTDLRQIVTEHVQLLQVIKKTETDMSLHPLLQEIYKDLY
# Procedure, shortened: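 GeneBLAzer PPARg UAS-bla HEK293H cells were plated, rested 5 h, then exposed to compounds for 17 h at 37C. Beta-lactamase activity was read by LiveBLAzer B/G FRET substrate fluorescence after 1 h at room temperature.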
SMILES,Potency [1],Potency [2],Potency (Aromatase (Homo sapiens)),Potency [3],Potency [4],Potency [5],Potency [6],max activation [7],Potency [8],Potency [9],Potency [10],Potency [11],Potency [12],Potency [13],Potency [14],Potency [15],Potency [16],activation [13],Potency [17],Potency [7]
CC[C@@H](C(=O)[C@@H](C)[C@@H](O)[C@H](C)[C@@H]1O[C@@H]([C@@H](CC)C(=O)O)CC[C@@H]1C)[C@H]1O[C@]2(C=C[C@@H](O)[C@]3(CC[C@@](C)([C@H]4CC[C@](O)(CC)[C@H](C)O4)O3)O2)[C@H](C)C[C@@H]1C,0.668 µM (active),668 nM (active),inactive,inactive,inactive,inactive,inactive,-12.1% (inactive),inactive,,,,,,,,,,,
COC(=O)[C@H]1[C@H]2C[C@@H]3c4[nH]c5cc(OC)ccc5c4CCN3C[C@H]2C[C@H](OC)[C@@H]1OC,,inactive,inactive,inactive,,inactive,inactive,6.76% (inactive),,inactive,inactive,inactive,inactive,inactive,inactive,inactive,inactive,,,
CCCCC(=O)O[C@H]1CC[C@H]2[C@@H]3CCc4cc(O)ccc4[C@H]3CC[C@]12C,,,inactive,inactive,,inactive,inactive,-1.73% (inactive),,,,inactive,0.0006 µM [inconclusive] (active),,inactive,inactive,inactive,61.2% (active),inactive,
CCC(=O)NCCC1CCc2ccc3c(c21)CCO3 (stereo unspecified),inactive,,inactive,inactive,inactive,inactive,inactive,-2.75% (inactive),28.2 µM (active),inactive,,inactive,inactive,4.22 µM (active),,inactive,,,inactive,
C#C[C@]1(O)CC[C@H]2[C@@H]3CCC4=CCCC[C@@H]4[C@H]3C(=C)C[C@@]21CC,,,inactive,inactive,inactive,inactive,inactive,-4.59% (inactive),,,inactive,inactive,2.39 µM [inconclusive] (active),1.88 µM (active),inactive,inactive,inactive,,inactive,
CC(=O)O[C@]1(C(C)=O)CC[C@H]2[C@@H]3CCC4=CC(=O)CC[C@]4(C)[C@@]3(F)[C@@H](O)C[C@@]21C,,inactive,inactive,inactive,inactive,inactive,inactive,,,inactive,,inactive,,2.66 µM (active),,inactive,inactive,,inactive,3.55 µM (active)
CN[C@@H]1[C@@H](O)[C@@H](O[C@@H]2[C@@H](O)[C@H](O[C@H]3O[C@H](CN)[C@@H](O)[C@H](O)[C@H]3O)[C@@H](N)C[C@H]2NC(=O)C(O)CN)OC[C@]1(C)O (stereo partly specified),inactive,inactive,inactive,inactive,inactive,inactive,inactive,-5.41% (inactive),inactive,inactive,inactive,inactive,inactive,inactive,inactive,inactive,,,,
COC(=O)[C@H]1[C@H]2C[C@@H]3c4[nH]c5ccccc5c4CCN3C[C@H]2C[C@@H](OC(=O)c2cc(OC)c(OC)c(OC)c2)[C@@H]1OC,26.6 µM (active),2.11 µM (active) and 21.1 µM (active),5.96 µM (active) and 29.8 µM (active),6.68 µM (active) and inactive,13.3 µM (active) and 6.68 µM (active),inactive,inactive,-18.7% (inactive),inactive,,2.39 µM [inconclusive] (active),inactive,inactive,inactive,,inactive,,,,
CCc1ccc(S(=O)(=O)O)cc1,inactive,inactive,inactive,inactive,11.9 µM (active),inactive,inactive,-0.665% (inactive),inactive,inactive,,inactive,4.77 µM [inconclusive] (active),0.298 µM (active),inactive,inactive,,,inactive,
O=C(O)[C@H](CC(=O)N1C[C@H]2CCCC[C@H]2C1)Cc1ccccc1,inactive,,inactive,inactive,inactive,inactive,inactive,-2.62% (inactive),,inactive,inactive,,inactive,33.5 µM (active),inactive,inactive,,,inactive,
CN(C)C=Nc1c(I)cc(I)c(CCC(=O)O)c1I,inactive,inactive,inactive,inactive,inactive,inactive,inactive,-2.71% (inactive),,inactive,inactive,inactive,inactive,inactive,inactive,inactive,,,,
CCCCC(=O)N(Cc1ccc(-c2ccccc2-c2nn[nH]n2)cc1)[C@@H](C(=O)O)C(C)C,,,inactive,inactive,inactive,inactive,inactive,-1.58% (inactive),,,inactive,inactive,inactive,inactive,,inactive,inactive,,inactive,
CC1CC(OC(=O)C(O)c2ccccc2)CC(C)(C)C1 (stereo unspecified),,,inactive,,,inactive,inactive,-1.68% (inactive),,inactive,inactive,inactive,inactive,inactive,,inactive,inactive,,inactive,
